Ten molecules from ChEMBL document CHEMBL1157539, “Thousands of chemical starting points for antimalarial lead identification” (Nature, 2010) can be followed below.

Broadly, the Inhibition is how much of the control response was suppressed.

Holding throughout (format): functional
Assay [1] deals with Plasmodium falciparum. The experiment in a line: GSK_TCMDC: Inhibition of Plasmodium falciparum 3D7 in whole red blood cells, using parasite LDH activity as an index of growth. Test compounds present at 2uM.
Assay [2] deals with Plasmodium falciparum. Nature of the assay: GSK_TCMDC: Inhibition of Plasmodium falciparum Dd2 in whole red blood cells, using parasite LDH activity as an index of growth. Test compounds present at 2uM.
The subject of a further assay is HepG2. Nature of the assay: GSK_TCMDC: Percent inhibition of human HepG2 cell line. Test compounds present at 10uM.

Regarding `Fc1cc(Cl)ccc1Nc1ccnc2cc(-c3ccc(CN4CCOCC4)o3)ccc12`, the Inhibition in the assay with Plasmodium falciparum [1] came to 99%; in the assay on Plasmodium falciparum [2] it was 98%; in the assay with HepG2, 33%.

For the molecule `Cc1cc(CNC(=O)[C@H](CC2CCCCC2)Nc2ccc(C#N)c3ccccc23)c(C(F)(F)F)o1.O=C(O)C(F)(F)F`, the Inhibition was 87% in the assay on Plasmodium falciparum [1], 55% in the assay on Plasmodium falciparum [2] and 13% in the assay on HepG2.

`O=C(NC1CC1)c1cnc(N2CCC(COc3cccc(F)c3)CC2)c(Cl)c1`: the Inhibition in the assay on Plasmodium falciparum [1] was determined as 89%; in the assay on Plasmodium falciparum [2], 87%; in the assay on HepG2, 1%.

With `Cc1cc(N2CCCC2)nc(Nc2ccc(NC(=O)Nc3ccccc3)cc2)n1`, the Inhibition in the assay on Plasmodium falciparum [1] worked out at 99%; in the assay with Plasmodium falciparum [2], 100%; in the assay on HepG2 it was 35%.

Take `COc1ccc(CNc2ncc(-c3ccsc3)c(-c3nccs3)n2)cc1OC`: the values for the Inhibition with Plasmodium falciparum [1], with Plasmodium falciparum [2] and with HepG2 were 86%, 69% and 10%, respectively.

As for `CCNC(=O)NC1CCN(Cc2c(-c3cccs3)nc3ccccc3c2C(=O)N[C@@H](C)C2CCCCC2)CC1`, the Inhibition in the assay on Plasmodium falciparum [1] came out at 95%; in the assay with Plasmodium falciparum [2] it was 96%; in the assay with HepG2, 0%.

Turning to `Cc1cccc2nc(-c3ccc(-c4ccc(CN5CCOCC5)cc4)cc3)[nH]c12.O=C(O)C(F)(F)F`, the figures for the Inhibition in the assay on Plasmodium falciparum [1], in the assay with Plasmodium falciparum [2] and in the assay on HepG2 were 92%, 86% and 29%, respectively.

Turning to `CCOc1cc(CC)ccc1C1CCN(CCN2CCC(NC(=O)c3ccc(-c4ccc(C(C)=O)cc4)cc3)CC2)CC1`, the Inhibition in the assay on Plasmodium falciparum [1] was determined as 100%; with Plasmodium falciparum [2], 8%; in the assay on HepG2, 25%.

Consider `CNC(=O)c1ccccc1Nc1nc(Nc2ccc(C(=O)O)cc2)ncc1Cl.Cl`, for which the Inhibition was determined as 92% in the assay on Plasmodium falciparum [1], 92% with Plasmodium falciparum [2] and 60% in the assay with HepG2.

On to `Cn1nc(-c2ccc(NC(=O)Nc3ccc4ccccc4c3)c(F)c2)c2cnc(NCCN3CCOCC3)nc21.O=C(O)C(F)(F)F`, for which the Inhibition in the assay with Plasmodium falciparum [1] came out at 93%; with Plasmodium falciparum [2] it was 3%; in the assay with HepG2, 62%.
